According to PubChem BioAssay AID1745847 (National Center for Advancing Translational Sciences (NCATS), 2022):
About 670 (32%) of roughly 2,100 compounds were called active. About 50% were inconclusive and are not listed. Calls come from the whole dose curve; as a rule, active = well fitted inhibition curve with a large enough effect; inconclusive = small, poorly fitted or top-dose-only effect; inactive = no such curve, though single readings can be large or run the other way. The list shows a part of the results.

experiment: CMV-Luciferase Counterscreen for Inhibitors of ATXN expression; details: HEK-293 CMV-luciferase reporter, luminescence, 24 h; series mostly up to 57.5 µM; note: nearly all actives have a fitted effect of over 55% in size
Description: PI: Daniel Scoles Ph.D. University of Utah School of Medicine, Salt Lake City, Utah MLPCN Grant: NS073009 Spinocerebellar ataxia type 2 (SCA2) is a multisystem neurodegenerative disease caused by a dominantly acting mutation leading to expansion of a polyQ domain in the ataxin-2 protein (ATXN2). SCA2 patients develop progressive ataxia and later lose function in other neuronal systems. Prominent parkinsonian signs develop in some patients. Like many neurodegenerative disorders, no symptomatic or disease-modifying treatments are known. The primary objective of the proposed research is to identify compounds inhibiting ATXN2 expression and to test them for efficacy in SCA2 mouse models. We have developed a cell-based assay paired with an in vivo mouse model using identical luciferase expression constructs. This approach takes advantage of an ATXN2-luciferase transgene, with the luciferase gene flanked by the upstream and downstream portions of the ATXN2 gene. Here we describe a 5-7 dose quantitative high thoroughput screen (qHTS) for compounds lowering ATXN2 expression. We screened the NIH Molecular Libraries Small Molecule Repository (MLSMR) and NCGC's mechanistically annotated (MIPE) and drug repurposing (NPC) collections of compounds for lowering expression of an ATXN2-luciferase reporter in HEK-293 cells. The assay is a multiplexed cell viability assay to ensure target reduction in the absence of cytotoxicity. Secondary qHTS assays included a CMV-luciferase reporter expressed in HEK-293 cells as well as a biochemical assay using recombinant luciferase to detect inhibitors of the reporter enzyme. Compounds that inhibit ATXN2 expression but is not cytotoxic were selected for confirmatory and secondary screens.
PROTOCOL TABLE (as described by Inglese J, Shamu CE and Guy RK. 2007) SEQUENCE No. (e.g., 1, 2, 3, etc.); PARAMETER (e.g., Cells, Incubation, Reagent, etc.); VALUE; DESCRIPTION. 1; Cells; 4 uL; white, solid bottom, 1536-well Greiner assay plate. 2; Incubation; 2 hr; 37 degree C in 5% humidified CO2. 3; Compounds; 23 nL; Kalypsis pintool (Wako USA) equipped with a 1536-well pin head. 4; Incubation; 24 hr; 37 degree C in 5% humidfified CO2. 5; Reagent; 1 uL; Gly-Phe-7-Amino-4-trifluoromethylcoumarin. 6; Incubation; 30 min; 37 degree C in 5% humidfified CO2. 7; Detection; Fluorescence; Viewlux plate reader (PerkinElmer). 8; Reagent; 3 uL; SteadyGlo luciferase solution (Promega). 9; Incubation; 5 min; room temperature. 10; Detection; Luminescence; ViewLux plate reader (PerkinElmer). NOTES (numbers refer to Sequence numbers above) 1. HEK-293 cells expressing CMV-luciferase reporter (designated as SC cells) were suspended in phenol-red free DMEM and dispensed in assay plates using a Multidrop Combi dispenser (Thermo Fisher Scientific). 2. Assay plates were incubated. Evaporation was prevented by covering assay plates with metal lids containing holes to allow gas diffusion. 3. Compounds were added in a dose response manner with the final concentrations of 57, 11.4, 2.28, 0.46, 0.091, 0.018, 0.0037 uM. Vehicle-only plates, with DMSO being pin-transferred to columns 5-48, were inserted uniformly at the beginning and the end of each library to monitor and record any shifts in assay performance. 5. 125 uM Gly-Phe-7-Amino-4-trifluoromethylcoumarin (MP Biomedicals) working concentration was used at a final concentration of 25 uM. 7. To assess cell viability; the assay plates were read using the ViewLux high-throughput CCD imager (PerkinElmer), wherein single end-point fluorescence measurement was acquired (excitation 405/10; emission 540/25 nm). 8. Detection reagent SteadyGlo Luciferase (Promega) was added to the assay plate. 10. Luminescence is then measured on the ViewLux imager equipped with a clear emission filter using a 2 sec exposure. […]
% is set by controls: 0 for no effect and ±100 for the full control effect; potency is the fitted concentration of half-maximal effect.

SMILES	Potency	activity change, negative = inhibition
O=C(CSc1nnnn1-c1ccccc1)Nc1nsc(-c2ccccc2)n1	inactive	
Oc1c(C(Nc2cccc(C(F)(F)F)c2)c2ccncc2)ccc2cccnc12 (centres undefined)	3.98 µM (active)	
O=C(CN1C(=O)c2ccccc2S1(=O)=O)c1ccc(O)c(O)c1	0.794 µM (active)	
COc1ccc(CCNC(=O)c2cc(-c3cc(C)cc(C)c3O)n[nH]2)cc1OC	20 µM (active)	
CCn1c2ccccc2c2cc(C3C(C#N)=C(N)Oc4n[nH]c(COC)c43)ccc21 (centres undefined)	2.82 µM (active)	
COc1ccc(OCc2cccc(C(=O)Nn3cc([N+](=O)[O-])cn3)c2)cc1	0.398 µM (active)	
Cc1cc(OCC(=O)NC(C)c2ccccc2)ccc1[N+](=O)[O-] (centres undefined)		-19.4% [at 11.4 µM] (inactive)
CC(C)c1cccc(C(C)C)c1Nc1cn[nH]c1		-9.58% [at 11.4 µM] (inactive)
Cc1cc(C)cc(C(=O)N(NC(=O)Nc2ccc(Cl)cc2)C(C)(C)C)c1	22.4 µM (active)	
O=c1oc2ccccc2c(O)c1Cc1cc(Cl)c2cccnc2c1O	10 µM (active)	
COc1ccccc1N(CC(=O)N/N=C(\C)c1ccccc1O)S(=O)(=O)c1ccc(C)cc1	11.2 µM (active)	
Cc1ccc(-c2cc(C(=O)NCCCN3CCOCC3)no2)cc1	8.91 µM (active)	
Oc1c(CN2CCCCC2)ccc2cccnc12	12.6 µM (active)	
Cc1ccc(C(=O)N/C(=C/c2ccc(-c3ccc([N+](=O)[O-])cc3)o2)C(=O)NCCCN(C)C)cc1	inactive	
C=CCc1cccc(/C=N/NC(=O)CCCNc2ccc(C)cc2)c1O	15.8 µM (active)	
COc1cccc(OC)c1C(=O)OCC(=O)NC(=O)NCc1ccccc1		-4.44% [at 11.4 µM] (inactive)
CCOC(=O)c1c(NC(=O)COC(=O)CNC(=O)c2ccco2)sc(C)c1C		24.5% [at 11.4 µM] (inactive)
Cc1cc(NC(c2cccnc2)c2ccc3cccnc3c2O)no1 (centres undefined)	3.98 µM (active)	
CN(C)CCNC(=O)c1cccc2[nH]c(-c3ccncc3)nc12		-19.8% [at 11.4 µM] (inactive)
NC(Cc1ccc(Cl)cc1)c1csc(Nc2nccc(C(F)(F)F)n2)n1 (centres undefined)	inactive	
CN1CCN(c2nc(-c3ccccn3)nc3ccccc23)CC1	inactive	
COc1cccc(CNc2nc3cc(-c4ccc(C(=O)N5CCN(C)CC5)cc4)sc3c(=O)n2C)c1	12.6 µM (active)	
O=C(C1CC(=O)N(c2ccc3c(c2)OCCO3)C1)N1CCN(c2ccccc2)CC1 (centres undefined)		-8.65% [at 11.4 µM] (inactive)
Cc1c(Cl)cccc1NC(=O)N1CCCN(c2nc(-c3ccccc3)ns2)CC1	10 µM (active)	
CC(C)NC1CCC(Nc2ccnc3cc(Cl)ccc23)CC1 (centres undefined)	17.8 µM (active)	
COc1cc(NC(=O)c2cc(-c3ccccc3)nc3c2cnn3C(C)C)cc(OC)c1OC	3.16 µM (active)	
CN(C)C(=O)c1cccc(-c2cnc3c(NC=O)cc(-c4ccc(F)cc4)cn23)c1		49.3% [at 11.4 µM] (inactive)

SMILES	Potency	activity change, negative = inhibition
COc1ccc(C2CC(c3cccc(C(F)(F)F)c3)=NN2c2ccc(S(N)(=O)=O)cc2)cc1 (centres undefined)		-28.1% [at 11.4 µM] (inactive)
Cc1cc(C(=O)CN2C(=O)c3ccccc3S2(=O)=O)c(C)n1C(C)C	0.562 µM (active)	
CN(C)CCCN(C(=O)c1ccco1)c1nc2cc3c(cc2s1)OCO3	inactive	
c1ccc2c(c1)c1c(c3ccccc32)CN2CCCC2C1 (centres undefined)	inactive	
Cn1nnnc1Sc1ncnc2scc(-c3ccc[nH]3)c12	20 µM (active)	
COc1cccc(/C=N/NC(=O)CSc2ccccc2C)c1O	7.08 µM (active)	
N#Cc1c(N)n(C2OC(CO)C(O)C2O)c2ncnc(N)c12 (centres undefined)	inactive	
CCN(CC)CCCNc1nc2ccccc2c2nc(-c3ccncc3)nn12	12.6 µM (active)	
Cc1ccccc1S(=O)(=O)Cc1ccc(C(=O)N2CCN(c3cccc(C)c3C)CC2)o1	3.98 µM (active)	
O=C(Nc1nc(-c2ccc(S(=O)(=O)N3CCOCC3)cc2)cs1)c1ccccc1	1.12 µM (active)	
C=CCc1cccc(/C=N/NC(=O)CCC(=O)Nc2ccc(F)cc2)c1O	3.98 µM (active)	
NC(=Nc1nc(-c2ccccn2)cc2ccccc12)c1ccccn1	0.0398 µM (active)	
O=C(c1ccoc1)N1CCN(c2cc(-c3cccnc3)nc3cc(-c4cccc(Cl)c4)nn23)CC1	28.2 µM (active)	
NS(=O)(=O)c1ccc(N2N=C(c3ccccc3)CC2c2cccc(Br)c2)cc1 (centres undefined)	17.8 µM (active)	
O=C(CN1C(=O)c2ccccc2S1(=O)=O)N1CCc2ccccc21	0.224 µM (active)	
Cc1ccc(/C=C2\SC(=S)N(CCCC(=O)Nc3ccccc3C(=O)O)C2=O)cc1	2 µM (active)	
COc1ccc(Nc2nc(N3CCCC3)c3ccccc3n2)cc1	10 µM (active)	
Cc1cccc2sc(NNC(=O)c3ccc(S(=O)(=O)N4CCCC(C)C4)cc3)nc12 (centres undefined)	4.47 µM (active)	
Cc1ccc(-c2cn(-c3ccc(OC(F)F)cc3)c3[n+]2CCCCC3)cc1	12.6 µM (active)	
Cc1cc(C)c(S(=O)(=O)/N=C2\C=C(Nc3ccc(C(=O)O)cc3)C(=O)c3ccccc32)c(C)c1	1.58 µM (active)	
COc1ccccc1/C=C\C(=O)NCC(=O)N/N=C/c1cccc(OC)c1O	12.6 µM (active)	
CN(C)CCOc1ccc(-c2c(-c3ccccc3)sc3ccccc23)cc1	22.4 µM (active)	
O=C(N/N=C/c1cc([N+](=O)[O-])ccc1O)c1cccc2cc[nH]c12	2.82 µM (active)	
O=C(/C=C/c1ccccc1)NC(=S)NNC(=O)c1cnccn1	8.91 µM (active)	
Cc1ccc2[nH]c(=O)c(CN(CCCN(C)C)C(=O)Nc3cccc(Cl)c3)cc2c1	inactive	
COc1ccc(C(=O)N/N=C/c2cc(Br)ccc2O)cc1OC	2.51 µM (active)	
N=c1c2c(n(Cc3ccc(Cl)cc3)c3c1CCC3)CCC2	0.708 µM (active)	
